{"source": "PubChem BioAssay AID1259245", "about": "(Vanderbilt High Throughput Screening Facility, 2017)", "note": "Among all 40,000 compounds or so, about 1,400 (3.5%) were called active.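 Rule for the calls: active = any of four per-well response measures lying three or more SD from its plate-wide compound average, in either direction; inactive = the rest, inconclusive results apart.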 This excerpt belongs to a sample that is enriched for actives.", "data": [{"molecular_target": "Voltage-dependent calcium channel gamma-2 subunit (Mus musculus) + Glutamate receptor 2 (Rattus norvegicus) (UniProt O88602+P19491)", "sequence (O88602 whole entry, looked up)": "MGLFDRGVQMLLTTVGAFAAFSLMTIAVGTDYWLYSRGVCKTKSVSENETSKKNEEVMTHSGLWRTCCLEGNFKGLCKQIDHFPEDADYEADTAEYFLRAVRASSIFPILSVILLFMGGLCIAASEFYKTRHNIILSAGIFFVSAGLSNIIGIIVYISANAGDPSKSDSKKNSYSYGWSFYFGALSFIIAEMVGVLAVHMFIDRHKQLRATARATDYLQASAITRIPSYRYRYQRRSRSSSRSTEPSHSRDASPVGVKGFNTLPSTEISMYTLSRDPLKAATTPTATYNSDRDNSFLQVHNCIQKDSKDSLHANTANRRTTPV", "sequence (P19491 whole entry, looked up)": "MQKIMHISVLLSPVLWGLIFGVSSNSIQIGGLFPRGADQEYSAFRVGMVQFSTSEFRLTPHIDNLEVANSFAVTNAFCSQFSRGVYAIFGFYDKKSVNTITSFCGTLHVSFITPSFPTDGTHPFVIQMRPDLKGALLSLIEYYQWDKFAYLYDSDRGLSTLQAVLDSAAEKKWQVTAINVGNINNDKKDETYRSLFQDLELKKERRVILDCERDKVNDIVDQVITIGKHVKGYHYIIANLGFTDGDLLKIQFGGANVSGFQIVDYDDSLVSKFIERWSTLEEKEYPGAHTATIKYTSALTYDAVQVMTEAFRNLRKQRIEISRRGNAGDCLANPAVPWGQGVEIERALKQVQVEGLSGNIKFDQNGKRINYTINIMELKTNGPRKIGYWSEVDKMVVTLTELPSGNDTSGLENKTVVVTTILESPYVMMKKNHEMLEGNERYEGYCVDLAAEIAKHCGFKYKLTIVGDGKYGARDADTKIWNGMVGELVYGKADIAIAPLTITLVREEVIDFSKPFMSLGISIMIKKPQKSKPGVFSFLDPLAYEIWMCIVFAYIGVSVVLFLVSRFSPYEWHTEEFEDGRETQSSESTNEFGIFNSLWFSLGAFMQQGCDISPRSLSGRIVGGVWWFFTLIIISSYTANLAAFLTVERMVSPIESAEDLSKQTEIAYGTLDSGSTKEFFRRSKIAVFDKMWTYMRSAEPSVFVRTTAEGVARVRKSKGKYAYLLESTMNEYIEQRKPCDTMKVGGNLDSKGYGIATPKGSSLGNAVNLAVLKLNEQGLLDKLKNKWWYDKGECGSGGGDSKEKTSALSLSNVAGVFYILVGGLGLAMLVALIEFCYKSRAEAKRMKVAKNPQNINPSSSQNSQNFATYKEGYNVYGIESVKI", "experiment": "modulators of GluA2-stargazin AMPA receptor complexes, primary screen, cell-based, membrane potential dye (AID 1259245)", "conditions": "HEK293 GluA2+stargazin, membrane potential dye (FDSS), glutamate EC50, at 30 µM, hits were called plate by plate, in both directions; compound max-min signal: compound-alone response (agonism); glutamate slope, % of max: measured here: glutamate response slope, % max", "units": {"glutamate slope, % of max": "%"}, "values": [{"smiles": "O=C(NCc1ccc2c(c1)OCO2)c1ccc(=O)[nH]n1", "compound max-min signal": 0.05, "glutamate response, % of max": "25.6% (inactive)", "glutamate slope, % of max": 54.3}, {"smiles": "Cc1cc(C(=O)Nc2nc(-c3cccs3)cs2)on1", "compound max-min signal": 0.0444, "glutamate response, % of max": "13.4% (inactive)", "glutamate slope, % of max": 25.9}, {"smiles": "CCOc1ccc2nc(NC(=O)c3ccc(S(=O)(=O)N(C)C)o3)sc2c1", "compound max-min signal": 0.115, "glutamate response, % of max": "31.5% (inactive)", "glutamate slope, % of max": 54.4}, {"smiles": "COc1ccc(OC)c(-c2ccc(=O)n(CC(=O)N3CCOCC3)n2)c1", "compound max-min signal": 0.0773, "glutamate response, % of max": "62.3% (inactive)", "glutamate slope, % of max": 97.9}, {"smiles": "COc1cn(CC(=O)Nc2ccc3c(c2)OCO3)c(CSc2nnnn2C)cc1=O", "compound max-min signal": 0.0535, "glutamate response, % of max": "23.6% (inactive)", "glutamate slope, % of max": 48.2}, {"smiles": "Cc1cnc2c(c1SCc1ccc([N+](=O)[O-])cc1)c(=O)n(C)c(=O)n2C", "compound max-min signal": 0.158, "glutamate response, % of max": "47.1% (active)", "glutamate slope, % of max": 69.5}, {"smiles": "CCOC(=O)C(CC)Sc1ccnc2c1c(=O)n(C)c(=O)n2C", "note": "(stereo unspecified)", "compound max-min signal": 0.0572, "glutamate response, % of max": "21.5% (inactive)", "glutamate slope, % of max": 49.8}, {"smiles": "COc1ccc(CCNC(=O)Cn2nc(-c3ccccc3OC)ccc2=O)cc1", "compound max-min signal": 0.0465, "glutamate response, % of max": "26.6% (inactive)", "glutamate slope, % of max": 53.9}, {"smiles": "COC(=O)N1CCC(CNS(=O)(=O)c2ccc(OC(F)(F)F)cc2)CC1", "compound max-min signal": 0.114, "glutamate response, % of max": "39.2% (inactive)", "glutamate slope, % of max": 61.1}, {"smiles": "O=C(NCCN1CCOC(c2ccccc2)C1)c1c(F)cccc1F", "note": "(stereo unspecified)", "compound max-min signal": 0.0396, "glutamate response, % of max": "14.5% (inactive)", "glutamate slope, % of max": 32.8}, {"smiles": "Cc1ccccc1C(=O)Nn1cnc2c(cnn2C(C)(C)C)c1=O", "compound max-min signal": 0.0501, "glutamate response, % of max": "31.3% (inactive)", "glutamate slope, % of max": 53.1}, {"smiles": "CCOc1ccccc1Nc1nnc(Cc2ccc(OC)cc2)c(=O)[nH]1", "compound max-min signal": 0.0678, "glutamate response, % of max": "46% (inactive)", "glutamate slope, % of max": 67.9}, {"smiles": "Cc1ccc(C(=O)Nc2cccc(N3CCCC3=O)c2)cc1[N+](=O)[O-]", "compound max-min signal": 0.195, "glutamate response, % of max": "33.5% (active)", "glutamate slope, % of max": 54.6}, {"smiles": "COc1cc(C(=O)Nc2nnc(-c3ccc(SC)cc3)o2)cc(OC)c1OC", "compound max-min signal": 0.0956, "glutamate response, % of max": "30.8% (inactive)", "glutamate slope, % of max": 51.3}, {"smiles": "Cc1cccc(C(=O)Nc2cccc(N3CCCC3=O)c2)c1", "compound max-min signal": 0.114, "glutamate response, % of max": "45.7% (inactive)", "glutamate slope, % of max": 67.6}, {"smiles": "COc1ccccc1OCC(=O)Nc1cc(C(=O)N2CCOCC2)cn(C)c1=O", "compound max-min signal": 0.134, "glutamate response, % of max": "36.2% (inactive)", "glutamate slope, % of max": 63}, {"smiles": "COC(=O)Cn1c(=O)c2c(nc3n(-c4ccccc4C)c(C)c(C)n23)n(C)c1=O", "compound max-min signal": 0.0754, "glutamate response, % of max": "36.6% (inactive)", "glutamate slope, % of max": 56.4}, {"smiles": "COC(=O)c1ccc(NC(=O)Cn2c(=O)n(C(C)C)c(=O)c3nscc32)cc1", "compound max-min signal": 0.116, "glutamate response, % of max": "34.2% (inactive)", "glutamate slope, % of max": 56.9}, {"smiles": "CCc1ccccc1NC(=O)NCCOc1ccc2nnc(-c3cccc(F)c3)n2n1", "compound max-min signal": 0.131, "glutamate response, % of max": "41.1% (active)", "glutamate slope, % of max": 52.3}, {"smiles": "COc1ccccc1NC(=O)c1csc(NS(=O)(=O)c2ccccc2)n1", "compound max-min signal": 0.0914, "glutamate response, % of max": "30.6% (inactive)", "glutamate slope, % of max": 47.5}, {"smiles": "CC1CCN(C(=O)C(=O)Nc2c3c(nn2-c2ccc(F)cc2)CSC3)CC1", "compound max-min signal": 0.0271, "glutamate response, % of max": "24.1% (inactive)", "glutamate slope, % of max": 44.2}, {"smiles": "O=C(CCCn1nc(-c2ccc(Cl)cc2)ccc1=O)Nc1ccc(F)c(F)c1", "compound max-min signal": 0.175, "glutamate response, % of max": "35.4% (inactive)", "glutamate slope, % of max": 51.5}, {"smiles": "Cn1cccc1C(O)CNC(=O)C1(c2ccccc2)CCOCC1", "note": "(stereo unspecified)", "compound max-min signal": 0.0879, "glutamate response, % of max": "49.3% (inactive)", "glutamate slope, % of max": 62.9}, {"smiles": "COc1ccc(S(=O)(=O)NCC(c2cccn2C)N2CCOCC2)cc1OC", "note": "(stereo unspecified)", "compound max-min signal": 0.0786, "glutamate response, % of max": "34.5% (inactive)", "glutamate slope, % of max": 60.4}, {"smiles": "COc1ccc2c(c1)c(/C=C1\\Oc3cc(O)cc(C)c3C1=O)cn2C", "compound max-min signal": 0.239, "glutamate response, % of max": "23.6% (active)", "glutamate slope, % of max": 43.9}, {"smiles": "COc1cc2nc(NC(=O)c3cc(C)no3)sc2cc1OC", "compound max-min signal": 0.204, "glutamate response, % of max": "26.9% (inactive)", "glutamate slope, % of max": 48.6}, {"smiles": "Cc1ccc(-n2ncc3c(=O)n(CC(=O)N4CCc5ccccc54)cnc32)cc1C", "compound max-min signal": 0.12, "glutamate response, % of max": "54.7% (inactive)", "glutamate slope, % of max": 80.7}, {"smiles": "O=S(=O)(c1ccc(C2CCCCC2)cc1)N1CCC(Cc2ccccc2)CC1", "compound max-min signal": 0.0564, "glutamate response, % of max": "25.6% (inactive)", "glutamate slope, % of max": 44.4}, {"smiles": "COc1cc(OC)cc(C(=O)Nc2nnc(-c3cc(OC)c(OC)c(OC)c3)o2)c1", "compound max-min signal": 0.259, "glutamate response, % of max": "56.5% (active)", "glutamate slope, % of max": 83.8}, {"smiles": "CCC(C(=O)Nc1cc(C)nn1-c1nc2c(cnn2-c2ccccc2)c(=O)[nH]1)c1ccccc1", "note": "(stereo unspecified)", "compound max-min signal": 0.102, "glutamate response, % of max": "34.9% (inactive)", "glutamate slope, % of max": 55.6}, {"smiles": "O=C(Nc1ccc2c(c1)OCO2)c1ccc(S(=O)(=O)N2CCCCCC2)cc1", "compound max-min signal": 0.123, "glutamate response, % of max": "36.1% (inactive)", "glutamate slope, % of max": 60.4}, {"smiles": "CN(C)C(CNC(=O)C(=O)Nc1ccc2c(c1)OCCO2)c1cccn1C", "note": "(stereo unspecified)", "compound max-min signal": 0.0533, "glutamate response, % of max": "30.5% (inactive)", "glutamate slope, % of max": 63.5}, {"smiles": "O=S(=O)(NCC1(c2cccs2)CC1)c1ccc(OC(F)(F)F)cc1", "compound max-min signal": 0.153, "glutamate response, % of max": "0.436% (active)", "glutamate slope, % of max": 9.92}, {"smiles": "O=S(=O)(/C=C/c1ccccc1)NCC#CCN1CCc2ccccc2C1", "compound max-min signal": 0.144, "glutamate response, % of max": "41.7% (active)", "glutamate slope, % of max": 55.5}, {"smiles": "CC(=O)N1CCN(c2ccnc3c2c(=O)n(CC(=O)NCC2CCCO2)c(=O)n3C)CC1", "note": "(stereo unspecified)", "compound max-min signal": 0.0945, "glutamate response, % of max": "51% (inactive)", "glutamate slope, % of max": 78.2}, {"smiles": "COc1ccc(CN(CC(=O)N(C)c2ccccc2)S(=O)(=O)c2cccnc2)cc1", "compound max-min signal": 0.128, "glutamate response, % of max": "30.9% (inactive)", "glutamate slope, % of max": 52.8}, {"smiles": "CCCc1ccc(C(=O)NCC(C)(O)COC)cc1", "note": "(stereo unspecified)", "compound max-min signal": 0.117, "glutamate response, % of max": "37.6% (inactive)", "glutamate slope, % of max": 59.3}, {"smiles": "COc1ccc(S(=O)(=O)N2CCN(c3ccc4nncn4n3)CC2)cc1C", "compound max-min signal": 0.114, "glutamate response, % of max": "18.4% (inactive)", "glutamate slope, % of max": 44.4}, {"smiles": "O=C(NCc1ccccc1)N1CCN(c2ccc(-c3ccncc3)nn2)CC1", "compound max-min signal": 0.115, "glutamate response, % of max": "17.8% (inactive)", "glutamate slope, % of max": 40.4}, {"smiles": "COc1ccc(NC(=O)C(=O)Nc2cc([N+](=O)[O-])ccc2C)cc1OC", "compound max-min signal": 0.325, "glutamate response, % of max": "62.6% (active)", "glutamate slope, % of max": 80.6}, {"smiles": "CCn1ccnc1N1CCN(C(=O)c2ccccc2Cl)CC1", "compound max-min signal": 0.0774, "glutamate response, % of max": "50% (inactive)", "glutamate slope, % of max": 67.4}, {"smiles": "CC1CC(=O)Nc2c1c(NC(=O)c1ccc3c(c1)OCO3)nn2C", "note": "(stereo unspecified)", "compound max-min signal": 0.11, "glutamate response, % of max": "23.6% (active)", "glutamate slope, % of max": 38.4}, {"smiles": "CCOc1ccc(C(=O)Nc2sc3c(c2-c2nc4ccccc4s2)CCN(C)C3)cc1", "compound max-min signal": 0.114, "glutamate response, % of max": "34.3% (inactive)", "glutamate slope, % of max": 50.1}, {"smiles": "COc1ccc([N+](=O)[O-])cc1NC(=O)c1ccno1", "compound max-min signal": 0.13, "glutamate response, % of max": "15.2% (inactive)", "glutamate slope, % of max": 32.1}, {"smiles": "CCOc1ccccc1C(=O)N1CCN(c2ccc(-c3ccccn3)nn2)CC1", "compound max-min signal": 0.189, "glutamate response, % of max": "31.9% (active)", "glutamate slope, % of max": 43.1}, {"smiles": "Cc1ccc2nc(NC(=O)c3ccno3)sc2c1", "compound max-min signal": 0.16, "glutamate response, % of max": "53% (inactive)", "glutamate slope, % of max": 62.5}, {"smiles": "COc1cccc(CNC(=O)CSc2ccc(NC(=O)c3cccc(F)c3)nn2)c1", "compound max-min signal": 0.0911, "glutamate response, % of max": "24.2% (inactive)", "glutamate slope, % of max": 47.4}]}]}
